Measurements published in PubChem BioAssay (NCI).
Compounds without any hit were thinned out: in the full panel of roughly 79,000, 15% have a hit. Unmarked numbers belong to inactive results. Rule as the data show it: active = growth inhibition above about 70%; inactive = the rest.

Assay: NCI Yeast Anticancer Drug Screen. Data for the CLN2oe strain (AID 163);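 also: 0% = growth of vehicle-only control cultures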
Conditions: S. cerevisiae CLN2oe strain, at 3.7 µM, stronger effect = higher value
Summary of the method: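 Here, growth inhibition in a cell-cycle-altered yeast strain after compound exposure was quantified against vehicle control growth.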
`CCN(CC)CC[n+]1ccc2c(C)c3[nH]c4ccc(O)cc4c3c(C)c2c1` showed a growth inhibition of -4%.
Molecule `O=[n+]1c2ccc(Cl)cc2n([O-])c2ccc(Cl)cc21` has a growth inhibition of 0%.
`CCOP(=O)(OCC)C(Cc1ccccc1)N=C(c1ccccc1)c1ccccc1` (centres undefined) gave a growth inhibition of -18%.
Molecule `CC[C@@]1(O)C(=O)OCc2c1cc1n(c2=O)Cc2cc3c(N)cccc3nc2-1` has a growth inhibition of 23%.
Molecule `COC1C=COC2(C)Oc3c(C)c(O)c4c(c3C2=O)/C(=N/C2CCC(O)OC2C)C=C(NC(=O)/C(C)=C\C(=O)C2CC2C(O)C(C)C(O)C(C)C(OC(C)=O)C1C)C4=O` (centres undefined) has a growth inhibition of -11%.
Work on `COc1cc2c(c(OC)c1OC)-c1c(cc3c(c1OC)OCO3)CC(C)C(C)(O)C2OC(=O)c1ccccc1` (centres undefined) yielded a growth inhibition of 17%.
In the case of `O=c1ssc2ncccc12`, the growth inhibition was 6%.
In the case of `O=C1C2C(C(=O)N1c1ccc(OCc3ccccc3)cc1)C1c3ccccc3C2C2CCCCN21` (centres undefined), the growth inhibition was -10%.
For `COc1ccc(-c2cn(-c3ccc(I)cc3)c3ncnc(N)c23)cc1`, the growth inhibition was -8%.
Work on `CCOC(=O)C(NC(=O)c1ccccc1)(N1CCN(c2cc3c(cc2F)c(=O)c(C(=O)O)cn3C2CC2)CC1)C(F)(F)F` (centres undefined) yielded a growth inhibition of 3%.
Molecule `C/C(=N\O)C1CC2C=C(C#N)C1N(Cc1ccccc1)C2` (centres undefined) has a growth inhibition of -14%.
For `CC/C(=C(\c1ccccc1)c1ccc(OCCN(C)C)cc1)c1ccccc1`, the growth inhibition was 14%.
`COc1ccccc1N=NC(C(=O)c1ccccc1)C(=O)c1ccccc1` gave a growth inhibition of -5%.
Work on `CC(O)C(O)C(O)C(/C=N\Nc1ccccc1)=N/Nc1ccccc1` (centres undefined) yielded a growth inhibition of -4%.
`COc1ccc(/C=C2\SC(=S)N(/C=C/c3nc4ccccc4[nH]c3=O)C2=O)cc1OC` showed a growth inhibition of -11%.
In the case of `N#CN=Nc1cc(Cl)c(N=NC#N)cc1Cl`, the growth inhibition was -6%.
For `Cc1ccc(S(=O)(=O)Oc2cc(Cl)c(Cl)cc2Cl)cc1`, the growth inhibition was -6%.
In the case of `c1ccc2c(c1)Oc1cccc3cccc-2c13`, the growth inhibition was 16%.
In the case of `O=C(c1ccc(Cl)cc1Cl)C(Cl)Cl`, the growth inhibition was -8%.
Molecule `CC(C)C1=CCC2C(=C1)CCC1C(C)(C(=O)O)CCCC21C` (centres undefined) (tested in a mixture with another compound) has a growth inhibition of 6%.
With `COc1cc(/C=C2\CCc3ccccc3C2=O)cc(OC)c1OC` the growth inhibition was -2%.
`CC(=O)[O][Bi]([c]1ccccc1)[c]1ccccc1` showed a growth inhibition of 16%.
`S=C(N/N=C/c1ccccn1)Nc1ccc(Cl)cc1` gave a growth inhibition of -14%.
With `COc1cc(CC2CC(c3ccc4c(c3)OCO4)OC2=O)cc(OC)c1OC` (centres undefined) the growth inhibition was 1%.
`CNC1C(OC2C(OC3C(O)C(O)C(N=C(N)N)C(O)C3N=C(N)N)OC(C)C2(O)CO)OC(CO)C(O)C1O` (centres undefined) showed a growth inhibition of -6%.
For `NNC(=O)CCc1ccc2ccc3ccccc3c2c1`, the growth inhibition was -15%.
`Oc1ccc2ccccc2c1C(c1ccc(Cl)cc1)c1c(O)ccc2ccccc12` showed a growth inhibition of 5%.
`CCCCN(CCCC)CCSc1ccc(Cl)cc1` gave a growth inhibition of -12%.
Molecule `CCC(C)COC(=O)c1ccc(N=Cc2ccc(C=Nc3ccc(C(=O)OCC(C)CC)cc3)cc2)cc1` (centres undefined) has a growth inhibition of 0%.
`CC1(C)C(=O)OC(n2cc(F)c(=O)[nH]c2=O)C1=O` (centres undefined) gave a growth inhibition of 13%.
`O=[N+]([O-])CC(SCc1ccccc1)c1ccc2c(c1)OCO2` (centres undefined) showed a growth inhibition of 5%.
In the case of `COc1cc2c(cc1[N+](=O)[O-])C(=O)C(Br)(Br)CCC2`, the growth inhibition was 21%.
For `OCC1OC(OCC(O)C(O)C(O)C(/C=N/Nc2ccccc2)=N/Nc2ccccc2)C(O)C(O)C1O` (centres undefined), the growth inhibition was 8%.
For `COc1ccc(N=C2C(=O)Nc3ccc(Br)cc32)cc1`, the growth inhibition was 23%.
For `Cn1c(=O)c2ccccc2c2ccccc21`, the growth inhibition was 0%.
`CC[n+]1ccc2c(C)c3[nH]c4ccc(O)cc4c3c(C)c2c1` showed a growth inhibition of 17%.
Work on `CC(=O)ON1C(=O)c2cccc3cccc(c23)C1=O` yielded a growth inhibition of 10%.
With `COc1ccc2ccc3ccccc3c2c1C=O` the growth inhibition was -6%.
In the case of `OC1CCCc2c1cc1ccc3cccc4ccc2c1c34` (centres undefined), the growth inhibition was -14%.
